uPA surface inh: qHTS for Inhibitors of Cell Surface uPA Generation; cell surface uPA generation assay, qHTS; Potency, µM (highest dose often 38.3 µM), for the others: at the top dose activity change, negative = inhibition, most hits filed as inhibitors; 330,000 compounds, 0.31% hits; AID 540303, 2011; active means well fitted inhibition curve with a large enough effect; inconclusive means small, poorly fitted or top-dose-only effect; inactive means no such curve, though single readings can be large or run the other way; tested in mouse RAW 264.7 cells; further: potency means the concentration at half of the fitted maximal effect; on the % scale 0 is the no-effect control and ±100 the full control effect; nearly all actives have a fitted effect of over 55% in size
TCR act: Activators of T cell receptors: qHTS campaign. primary human leukocytes, anti-CD3, IL-2 HTRF, 48 h. AID 504894, 2011. Potency, µM (highest dose often 9.22 µM), for the others: at the top dose activation of IL-2 secretion, hits mostly activators. 330,000 tested, under 10 active; further: % of control where 0% means no effect
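Using a-CD3 beads without co-stimulation, primary human leukocytes were exposed to compounds for 48 hr. An HTRF IL-2 kit measured the cytokine, with europium-to-d2 energy transfer producing emission at 665nm upon 320nm excitation.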
ClpP mod: qHTS Assay for Activators of ClpP | 340,000 compounds, 1.9% hits | purified B. subtilis ClpP, FRET peptide cleavage, 20 min | Potency, µM (highest dose often 57.5 µM), inactives show top-dose activity change, negative = active | ATP-dependent Clp protease proteolytic subunit (Bacillus subtilis (strain 168)), P80244; active means well fitted falling curve with a large enough effect; inconclusive means small, poorly fitted or top-dose-only effect; inactive means no such curve, though single readings can be large or run the other way; further: potency means the concentration at half of the fitted maximal effect; the source files actives as falling curves though it sought activators and does not explain the sign; nearly all actives have a fitted effect of over 65% in size
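Purified B. subtilis ClpP, 10 microg/mL final in Tris/HCl pH8 with KCl, BSA, glycerol and Tween-20, cleaved an Abz/nitrotyrosine-quenched decapeptide. Fluorescence (ex 320, em 430) was read at 0 and 20 min at room temperature. Delta was normalized to 5.8 microM ADEP and DMSO/no-enzyme controls.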
Sfp PPTase inh: qHTS Assay for Inhibitors of Bacillus subtilis Sfp phosphopantetheinyl transferase (PPTase) | 4'-phosphopantetheinyl transferase ffp (Bacillus subtilis), Q9F4F7 | Biochemical Sfp PPTase activity, qHTS | Potency, µM, inactives show largest response in the series, negative = inhibition, actives largely listed as inhibitors | 310,000 compounds, 3.5% hits | AID 1490, 2009;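 further: the enzyme is Sfp with the accession as filed and its product quenches rhodamine fluorescence; potency means the concentration at half of the fitted maximal effect; 0% = enzyme reaction without inhibitor and -100% = no enzyme wells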
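Compounds were incubated with enzyme (final 15 nM) for 15 min at room temperature before substrate addition started the reaction. Fluorescence at 525 nm excitation, 598 nm emission was recorded immediately and after 30 minutes.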
* = called active by the depositor; u = inconclusive; x = not tested or not shown; ! = repeats disagree; [ ] = remark or other dose. A selection: hits, their analogues and other compounds. The true share with any hit is near 4.2%. Unless noted, the call rests on the fitted dose curve; in most records, active means well fitted curve in the direction sought with a large enough effect; inconclusive means small, poorly fitted or top-dose-only effect, or another doubt; inactive means no such curve, though single readings can be large; an effect the other way counts as inactive or inconclusive.

SMILES	uPA surface inh	TCR act	ClpP mod	Sfp PPTase inh
CCOc1ccc(C(=O)Nc2ccc(N3CCN(C)CC3)cc2)cc1Br	-2.9%	6.5%	17.8µM*	6.1%
COc1cccc(Nc2nc(NCC3CCCO3)c3ccccc3n2)c1 (stereo not given)	-5.6%	3.3%	u	25.1µM*
COc1ccc(-c2ccc3c(N)c(C(=O)NCc4ccc(C)cc4)sc3n2)cc1	x	x	11.2µM*	x
CSc1ccc(/C=C/c2ccnc3ccccc23)cc1	x	x	-0.6%	x
CC1(C)Cc2c(C#N)c(N3CCN(C(=O)c4ccco4)CC3)nc(Cc3ccccc3)c2CO1	11.7%	-9.6%	28.2µM*	-4.8%
O=C1[C@@H]2Cc3c([nH]c4ccccc34)C(c3ccc([N+](=O)[O-])cc3)N2C(=O)CN1C1CC1 (stereo not given in full)	u	-0.6%	1.5%	-3.0%
O=C(O)Cn1c(-c2ccccn2)nc2ccccc21	u	7.9%	3.9%	-2.6%
OCCN(Cc1ccccc1)Cc1ccc(C(F)(F)F)cc1	12.9%	-5.5%	0.6%	-14.3%
COc1ccccc1-c1c(-c2ccc(OCC(=O)NN)cc2O)n[nH]c1C(F)(F)F	5.1%	-3.2%[46.1 µM]	-5.5%	2.0%
COc1cc(C(=O)OCCc2cc3ccccc3c(=O)o2)cc(OC)c1OC	1.12µM*	-58.7%	-4.3%	x
COc1ccc(NS(=O)(=O)c2ccc(N3CCCC3)c(NC(=S)Nc3cccc(S(=O)(=O)N(C)C)c3)c2)cc1	x	0.0%	x	3.98µM*
CCOC(=O)CSc1nc2ccc(NC(=O)COc3ccccc3C)cc2s1	x	x	3.7%	x
COc1cccc(N(C(=O)CCl)C(C(=O)NCCc2ccccc2)c2cccs2)c1 (stereo not given)	-12.4%	5.4%	-0.4%	2.4%
COc1cnn(Cc2ccccc2)c(=O)c1SCc1ccccc1	-3.1%	-0.1%[46.1 µM]	-2.4%	-8.8%
O=C(c1ccco1)N1CCN(C(=O)c2cc3c(s2)-c2ccccc2OC3)CC1	-1.1%	-0.7%[46.1 µM]	4.5%	50.1µM*
CN(CC(=O)Nc1ccccc1Cl)C(=O)CSC(=S)N1CCCC1	-3.0%	1.0%	-0.8%	x
CCOC(=O)c1sc(N2C(=O)C(O)=C(C(=O)c3ccco3)C2c2ccc(C)o2)nc1C (stereo not given)	-1.3%	4.2%	x	39.8µM*
COc1ccc(C(NC(=O)/C=C\c2ccco2)c2ccc(OC)c(OC)c2)cc1 (stereo not given)	x	4.5%	-1.2%	20µM*
COc1ccc(OC)c(NC(=O)Cn2ccn(-c3ccc(OC)c(OC)c3)c(=O)c2=O)c1	x	x	0.3%	x
O=C(CSc1nnc(NC(=O)c2ccccc2F)s1)NCc1ccco1	7.94µM*	-4.1%	-0.9%	-7.7%
O=C(N/C(=C/c1ccco1)C(=O)N1CCc2ccccc21)c1ccco1	-4.4%	4.9%	-1.0%	39.8µM*
Cc1cccc(N=c2oc3cc(O)ccc3cc2C(N)=O)c1	2.7%	-5.7%	28.2µM*	10.4%
CCCN(CC1CC1)C(=O)CSc1nnc(-c2cc(-c3cccs3)nc3ccccc23)o1	-0.6%	-12.8%	25.1µM*	-2.2%
CCOC(=O)c1c(C)[nH]c(C)c1C(=O)COC(=O)/C=C/c1cccc(F)c1	3.1%	2.0%[46.1 µM]	-0.6%	6.9%
Cc1nn(CC(=O)NC(C)c2ccccc2)c(=O)c2cc3occc3n12 (stereo not given)	x	x	-2.5%	x
SMILES	uPA surface inh	TCR act	ClpP mod	Sfp PPTase inh
O=C(O)/C=C\C(=O)Nc1ccccc1C(=O)N1CCN(c2ccc(Cl)cc2)CC1	5.5%	-6.9%	20µM*	-23.4%
CCOC(=O)c1c(C)oc2c1c(C=NCc1ccccn1)c(O)c1ccccc12	11.8%	-0.5%	-1.6%	17.8µM*
Cc1ccccc1-n1nnnc1SCc1ncc(-c2ccccc2)o1	-1.2%	-3.3%	31.6µM*	-9.5%
COCCn1c(C)cc(O)c(C(c2ccccc2F)N2CCN(c3ccccc3)CC2)c1=O (stereo not given)	x	x	0.3%	x
OC(CN1CCCCC1)Cn1c2ccccc2c2ccccc21 (stereo not given)	-2.1%	-7.2%	-15.6%	1.1%
CC(=O)N1CC[n+]2c(-c3ccc(Cl)cc3Cl)csc21	-24.7%	3.7%[46.1 µM]	-0.7%	31.6µM*
N#Cc1ccc(N2C(=O)[C@@H]3C(C(=O)c4cnccn4)=NN[C@@H]3C2=O)cc1	6.1%	0.6%	x	17.8µM*
CC1CCCCC1NC(=O)CN1CCN(S(=O)(=O)c2ccc(Br)s2)CC1 (stereo not given)	1.6%	-0.5%	14.1µM*	x
CCSC1=C(C#N)C(c2ccccc2C)CC(=O)N1 (stereo not given)	-5.9%	x	1.1%	18.3%
COc1ccccc1CNC(=O)COc1cc(=O)n(C)c2ccccc12	x	x	-8.9%	x
C(#Cc1ccccc1)Cn1nnc2ccccc21	-12.8%	2.1%	28.2µM*	-2.2%
Cc1ccc2c(c1)C(=O)OC(C(=O)Nc1ccccc1C(=O)O)C2 (stereo not given)	x	x	-3.7%	x
Cc1ccc(C=Nc2ccccc2C(=O)Nc2ccccc2)cc1	-2.4%	2.0%[46.1 µM]	28.2µM*	-6.4%
CN(C)c1ccc(C(CNC(=O)c2ccccc2F)N2CCc3ccccc32)cc1 (stereo not given)	x	x	0.5%	x
N=c1c2c(ncn1Cc1ccco1)Oc1c(ccc3ccccc13)C2c1ccccc1 (stereo not given)	-12.1%	2.6%[46.1 µM]	-3.3%	50.1µM*
C=CCSSSCC=C	x	x	x	39.8µM*
CC(C)c1cc(NCCCN2CCOCC2)n2c(nc3ccccc32)c1C#N	0.1%	-0.3%[46.1 µM]	28.2µM*	9.1%
COCCNC(=O)c1cc2c(=O)n3cccc(C)c3nc2n1C	u	-0.8%	4.6%	18.2%
O=C(O)CSc1nc2ccc(Cl)cc2[nH]1	-9.2%	-3.9%	25.1µM*	12.0%
COc1cc(/C=C(\NC(=O)c2cc(OC)c(OC)c(OC)c2)C(=O)NC(C(=O)O)c2ccccc2)cc(OC)c1OC (stereo not given)	8.2%	6.8%	-2.6%	10.6%
N#C/C(=C\c1ccc2c(c1)OCO2)C(N)=S	-4.3%	-5.5%	0.1%	u
CN(C)c1ccc(/C=C/c2sc3ccccc3[n+]2CCCCI)cc1	x	x	1.3%	x
CCN(CCNCC(O)COCc1ccc(Cl)cc1)c1cccc(C)c1 (stereo not given)	-1.6%	6.8%	x	10µM*
COc1ccc(CCn2c(C)cc(C(=O)CN3C(=O)C(=O)N(Cc4ccco4)C3=O)c2C)cc1	u	-0.4%	-1.8%	x
CC(=O)c1sc(N/N=C\c2c(O)ccc3ccccc23)nc1C	-6.7%	-2.1%	x	x
SMILES	uPA surface inh	TCR act	ClpP mod	Sfp PPTase inh
CN(C)Cc1ccccc1-c1cncnc1Nc1ccccc1	x	x	x	11.0%
Cc1cccc(CS(=O)(=O)Cc2ccc(C(=O)NCCCN3CCOCC3)o2)c1	-0.3%	-5.1%	28.2µM*	-20.7%
COCCn1c(=O)c(-c2ccc(OC)cc2)nc2cnc(N3CCN(C)CC3)nc21	x	x	x	21.3%
O=C1c2cccc3cccc(c23)C(=O)N1OS(=O)(=O)c1ccccc1	2.2%	0.1%	28.2µM*	-8.5%
COc1cccc(-c2nnc(SCC(=O)NCc3ccc4c(c3)OCO4)n2Cc2ccco2)c1	6.2%	-1.8%	-3.5%	39.8µM*
O=Cc1cc(Br)c(OC(=O)N2CCOCC2)c(Br)c1	2.5%	4.7%	1.3%	8.0%
